From PubChem BioAssay (NCI)
Compounds without any hit were thinned out: in the full panel of roughly 83,000, 20% have a hit.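 Cell lines were cultured in 96-well plates, exposed to a single compound concentration, and assessed for percent growth 48 hours later.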 A number with no mark means an inactive call. Calls of active or inactive are those of the source. The calls were made as follows: active = growth percent below 10; inactive = the rest.

system: NCI-H23 lung; assay: NCI-60 one-dose screen, 48 h (100 = growth as untreated, 0 = no growth, -100 = all killed); settings: 10 µM unless noted

| SMILES | growth |
| --- | --- |
| O=C(O)COc1ccc([N+](=O)[O-])cc1Cl | 108% |
| C=C[C@]1(C)C=C2C(=O)[C@@]3(O)OC[C@@]4(CCCC(C)(C)C43O)C2(O)C(O)C1 (stereo not given in full) | 80.1% |
| COC(=O)C(C(=O)OC)C(Br)C(Br)C(Br)c1ccccc1 (stereo not given) | 108% |
| C=CCNCCC#N | 113% |
| O=C1C=C(OCC=C(C(F)(F)F)C(F)(F)F)c2ccccc2C1=O | 19.1% |
| N#CCc1ncc(-c2ccc(C(F)(F)F)cc2)c(NC2CCCCCC2)n1 | 25.7% [100 µM] |
| C[C@]12CC[C@H]3[C@@H](CC[C@H]4C[C@@H](O)CC[C@@]43C)[C@@H]1CC(=O)C2 | 99.9% |
| COC(=O)c1cc(=O)nc(N/N=C/c2ccccc2O)s1 | 89% |
| [N-]=[N+]=Nc1ncc(-c2ccc(C(F)(F)F)cc2)c(NC2CCCCCC2)n1 | 38% [100 µM] |
| NC(CSC(c1ccccc1)(c1ccccc1)c1ccccc1)C(=O)NCC(=O)O (stereo not given) | 86.3% |
| COc1cc(-c2nc(/C=C3/C(=O)Nc4ccccc43)c3ccccn23)cc(OC)c1OC | 47.7% |
| COc1cc2cn3c4ccc(O)cc4[nH]c(=O)c3c2cc1OC | -6.02% (active) |
| CCCCCCCCCCCCCCCCNC(=O)Nc1ccc(C)c(NC(=O)NCCCCCCCCCCCCCCCC)c1 | 111% |
| O=C(c1ccccc1)c1ccccc1-c1ccccc1 | 46.2% |
| CN1NC(c2ccccc2)NN(C)C1=O | 107% |
| COc1cc2c(c3c1c(=O)c1cccc(F)c1n3C)C=CC(C)(C)O2 | 99% |
| NCCCOc1cc2ccccc2cc1C(=O)Nc1ccc(Cl)cc1OC(=O)c1cc2ccccc2cc1OCCCN | -72.2% (active) |
| O=C(/C=C/c1ccc(Cl)cc1)c1ccc(Cl)cc1 | 94.8% |
| CC(=O)O.[In] | 103% |
| COC(=O)[C@H](Cc1cn(C)cn1)NC(=O)[C@H](CC(=O)OCc1ccccc1)NC(=O)Nc1cc(C(F)(F)F)cc(C(F)(F)F)c1 | -83.9% [100 µM] (active) |

| SMILES | growth |
| --- | --- |
| COc1cc([C@@H]2c3cc4c(cc3[C@H](O)[C@H]3COC[C@@H]23)OCO4)cc(OC)c1OC | 91.8% |
| COc1ccc(/C=C2\CCCC3=C2N=C2SC=NN2C3c2ccc(OC)c(OC)c2)cc1OC (stereo not given) | 39.7% |
| CC(=O)CC(=O)OC/C=C(/C)CCC=C(C)C | 103% |
| CC(=O)Nc1ccc(S(=O)(=O)Cl)cc1 | 112% |
| CC(CCN1CCN(CCC(C)CC(C)(C)C)C1CC(C)CC(C)(C)C)CC(C)(C)C (stereo not given) | 100% |
| C=C(C)C(C(=O)OCC)(C(=O)OCC)C(C)C | 114% |
| CSCc1ncc(-c2ccc(C(F)(F)F)cc2)c(NC2CCCCCC2)n1 | 65.9% [25 µM] |
| CCn1cnc(C[C@H](NC(=O)[C@@H](NC(=O)Nc2cc(C(F)(F)F)cc(C(F)(F)F)c2)C(C)C)C(=O)OC)c1 | -78.8% [100 µM] (active) |
| O=Nc1ccc(O)c2ccccc12 | -9.22% (active) |
| COC(=O)c1c[n+]([O-])ccc1OC | 106% |
| CC#Cc1nc(Nc2cc(C)[nH]n2)c2ccccc2n1 | 2.12% [100 µM] (active) |
| CC(Br)c1nc2ccccc2cc1C(N)=O (stereo not given) | 107% |
| COC(=O)[C@H](Cc1cn(C)cn1)NC(=O)[C@@H](NC(=O)Nc1cc(C(F)(F)F)cc(C(F)(F)F)c1)C(C)(C)C | -64.7% [100 µM] (active) |
| CCCCCCC(C(=O)OCC)(C(=O)OCC)C1CCCCCC1 | 107% |
| CCCCCCCCCCCCCCCCCCOP(=O)(O)O | 106% |
| CCC(C)CC(N)O (stereo not given) | 105% |
| CN(C)CCOC(=O)C(C)(C)C | 114% |
| CNc1ccc(Nc2ccc(S(=O)(=O)O)cc2)c2c1C(=O)c1ccccc1C2=O | 106% |
| Cn1c2ccccc2c2ccccc21 | 99% |
| NCCCOc1cc(Cl)ccc1NC(=O)c1cc2ccccc2cc1OCCCN | -62.3% (active) |

system: NCI-H226 lung; assay: as above; settings: 10 µM unless noted

| SMILES | growth |
| --- | --- |
| O=C(O)COc1ccc([N+](=O)[O-])cc1Cl | 108% |
| C=C[C@]1(C)C=C2C(=O)[C@@]3(O)OC[C@@]4(CCCC(C)(C)C43O)C2(O)C(O)C1 (stereo not given in full) | 81.4% |
| COC(=O)C(C(=O)OC)C(Br)C(Br)C(Br)c1ccccc1 (stereo not given) | 96.5% |
| C=CCNCCC#N | 92.9% |
| O=C1C=C(OCC=C(C(F)(F)F)C(F)(F)F)c2ccccc2C1=O | 14.7% |
| N#CCc1ncc(-c2ccc(C(F)(F)F)cc2)c(NC2CCCCCC2)n1 | 55.3% [100 µM] |
| C[C@]12CC[C@H]3[C@@H](CC[C@H]4C[C@@H](O)CC[C@@]43C)[C@@H]1CC(=O)C2 | 100% |
| COC(=O)c1cc(=O)nc(N/N=C/c2ccccc2O)s1 | 101% |
| [N-]=[N+]=Nc1ncc(-c2ccc(C(F)(F)F)cc2)c(NC2CCCCCC2)n1 | 60.3% [100 µM] |
| NC(CSC(c1ccccc1)(c1ccccc1)c1ccccc1)C(=O)NCC(=O)O (stereo not given) | 99.6% |
| COc1cc(-c2nc(/C=C3/C(=O)Nc4ccccc43)c3ccccn23)cc(OC)c1OC | 82.5% |
| COc1cc2cn3c4ccc(O)cc4[nH]c(=O)c3c2cc1OC | 8.14% (active) |
| CCCCCCCCCCCCCCCCNC(=O)Nc1ccc(C)c(NC(=O)NCCCCCCCCCCCCCCCC)c1 | 98.9% |
| O=C(c1ccccc1)c1ccccc1-c1ccccc1 | 71.8% |
| CN1NC(c2ccccc2)NN(C)C1=O | 102% |
| COc1cc2c(c3c1c(=O)c1cccc(F)c1n3C)C=CC(C)(C)O2 | 110% |
| NCCCOc1cc2ccccc2cc1C(=O)Nc1ccc(Cl)cc1OC(=O)c1cc2ccccc2cc1OCCCN | -57.6% (active) |
| O=C(/C=C/c1ccc(Cl)cc1)c1ccc(Cl)cc1 | 100% |
| CC(=O)O.[In] | 101% |
| COC(=O)[C@H](Cc1cn(C)cn1)NC(=O)[C@H](CC(=O)OCc1ccccc1)NC(=O)Nc1cc(C(F)(F)F)cc(C(F)(F)F)c1 | -52.9% [100 µM] (active) |

| SMILES | growth |
| --- | --- |
| COc1cc([C@@H]2c3cc4c(cc3[C@H](O)[C@H]3COC[C@@H]23)OCO4)cc(OC)c1OC | 88.8% |
| COc1ccc(/C=C2\CCCC3=C2N=C2SC=NN2C3c2ccc(OC)c(OC)c2)cc1OC (stereo not given) | 45.3% |
| CC(=O)CC(=O)OC/C=C(/C)CCC=C(C)C | 101% |
| CC(=O)Nc1ccc(S(=O)(=O)Cl)cc1 | 95.5% |
| CC(CCN1CCN(CCC(C)CC(C)(C)C)C1CC(C)CC(C)(C)C)CC(C)(C)C (stereo not given) | 98.7% |
| C=C(C)C(C(=O)OCC)(C(=O)OCC)C(C)C | 109% |
| CSCc1ncc(-c2ccc(C(F)(F)F)cc2)c(NC2CCCCCC2)n1 | 87.5% [25 µM] |
| CCn1cnc(C[C@H](NC(=O)[C@@H](NC(=O)Nc2cc(C(F)(F)F)cc(C(F)(F)F)c2)C(C)C)C(=O)OC)c1 | -55.6% [100 µM] (active) |
| O=Nc1ccc(O)c2ccccc12 | 101% |
| COC(=O)c1c[n+]([O-])ccc1OC | 107% |
| CC#Cc1nc(Nc2cc(C)[nH]n2)c2ccccc2n1 | -27.7% [100 µM] (active) |
| CC(Br)c1nc2ccccc2cc1C(N)=O (stereo not given) | 106% |
| COC(=O)[C@H](Cc1cn(C)cn1)NC(=O)[C@@H](NC(=O)Nc1cc(C(F)(F)F)cc(C(F)(F)F)c1)C(C)(C)C | 64.7% [100 µM] |
| CCCCCCC(C(=O)OCC)(C(=O)OCC)C1CCCCCC1 | 99.6% |
| CCCCCCCCCCCCCCCCCCOP(=O)(O)O | 98.8% |
| CCC(C)CC(N)O (stereo not given) | 98% |
| CN(C)CCOC(=O)C(C)(C)C | 98% |
| CNc1ccc(Nc2ccc(S(=O)(=O)O)cc2)c2c1C(=O)c1ccccc1C2=O | 96.6% |
| Cn1c2ccccc2c2ccccc21 | 103% |
| NCCCOc1cc(Cl)ccc1NC(=O)c1cc2ccccc2cc1OCCCN | -28.9% (active) |
